Among the data in PubChem BioAssay (EPA / NIEHS) are AC50 and outcome values, retold here.

Inconclusive results are not listed. More than one record can exist for a structure, and the calls need not agree. Activity calls are given as the source filed them. The calls were made as follows, unless noted: active = hit-call score of the fitted dose curve at least 0.9, where 1 is the maximum; inactive = score below 0.9.

The nature of assay [1]: APR_HepG2_CellCycleArrest_24hr: Apredica 24-hour HepG2 Assay for Cell Cycle Arrest (AID 2282905).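 Also: cell cycle arrest scored as ratio of 2N to 4N nuclear DNA content.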 To be noted: imaging, actives raise or lower the signal. The gist of the method:
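Step one: dose HepG2 with test compounds, 0.39–200 uM, 0.5% DMSO, 24 hr. Step two: fix, permeabilize, stain nuclei with Hoechst 33342. Step three: image six fields per well at 20x, quantify DNA content, fit bidirectionally relative to DMSO.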

Assay [2] can be described thus: APR_HepG2_NuclearSize_24hr: Apredica 24-hour HepG2 Assay for Nuclear Size (AID 2282907). The settings on record: high-content imaging, actives raise or lower the signal. The procedure, abridged: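 After fixation and permeabilization, 24-hr-treated HepG2 cells were stained with Hoechst 33342 and imaged on an ArrayScan (20x). Doses spanned 0.39–200 uM in duplicate. Nuclear diameter changes in either direction were fitted relative to 0.5% DMSO controls.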

Assay [3] can be described thus: APR_HepG2_CellLoss_24hr: Apredica 24-hour HepG2 Assay for Cell Loss (AID 2282908).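 As to AC50: fit in both directions so a hit may be cell loss or gain.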 The settings on record: high-content imaging. The gist of the method:
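Duplicate wells received compound at ten concentrations (0.39–200 uM; final DMSO 0.5% v/v). After fixation with formaldehyde, nuclei stained with Hoechst 33342 were imaged at 20x. Loss or gain of cell count was fitted relative to DMSO controls.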

Assay [4] in a line: APR_HepG2_MicrotubuleCSK_24hr: Apredica 24-hour HepG2 Assay for Microtubule CSK Stabilty (AID 2282909). The settings on record: HepG2 microtubule cytoskeleton imaging, actives raise or lower the signal. The gist of the method: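 Microtubule stability is scored from tubulin immunofluorescence in fixed HepG2 cells imaged at 20x. Cells receive ten compound concentrations up to 200 uM for 24 h; taxol and DMSO serve as positive and negative controls.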

Assay [5] in a line: APR_HepG2_MitoticArrest_24hr: Apredica 24-hour HepG2 Assay for Mitotic Arrest (AID 2282910). The settings on record: high-content imaging, actives raise or lower the signal. The gist of the method: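 Treatment lasted 24 hr in the human HepG2 line at 0.39–200 uM, solvent held at 0.5% DMSO. Fixed cells were stained with Hoechst 33342 and anti-phospho-histone H3, imaged at 20x, and analysed by gain- or loss-of-signal fitting against DMSO.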

Assay [6] is described as follows: APR_HepG2_MitoMembPot_24hr: Apredica 24-hour HepG2 Assay for Mitochondrial Membrane Potential (AID 2282911). To be noted: imaging, actives raise or lower the signal. The gist of the method: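 HepG2 human liver cells were exposed 24 hr to compounds at 0.39–200 uM (final DMSO 0.5% v/v) in duplicate. MitoTracker Red CMXRos (250 nM, 30 min) was loaded before formaldehyde fixation; fluorescence was imaged by ArrayScan HCS and fitted bidirectionally versus DMSO.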

Assay [7] in a line: APR_HepG2_p53Act_24hr: Apredica 24-hour HepG2 Assay for p53 Activation (AID 2282913).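 Also: p53 protein immunofluorescence averaged per cell in HepG2 with Hoechst nuclei.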 To be noted: high-content imaging, actives raise or lower the signal. The gist of the method: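 HepG2 cells exposed 24 hr to compounds at 0.39–200 uM (10 concentrations, duplicate), final DMSO 0.5% v/v. After formaldehyde fixation and Triton permeabilization, p53 was immunolabeled (sheep anti-p53, Cy5 secondary) with Hoechst 33342 nuclear counterstain, then imaged by high-content fluorescence microscopy.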

Assay [8] in a line: APR_HepG2_CellCycleArrest_72hr: Apredica 72-hour HepG2 Assay for Cell Cycle Arrest (AID 2282914). The settings on record: high-content imaging, actives raise or lower the signal. The procedure, abridged: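 HepG2 cells were exposed to compounds at 0.39–200 uM (0.5% v/v DMSO final, duplicates) for 72 hr, fixed in 3.7% formaldehyde, permeabilized and stained with Hoechst 33342. Nuclear DNA content was quantified by high-content imaging; gain or loss of signal was fitted bidirectionally against DMSO.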

Assay [9] is described as follows: APR_HepG2_CellLoss_72hr: Apredica 72-hour HepG2 Assay for Cell Loss (AID 2282915). The settings on record: high-content imaging. The gist of the method:
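HepG2 cells were exposed for 72 hr to compounds at 0.39–200 uM (ten concentrations, duplicate) in 0.5% v/v final DMSO. Nuclei were stained with Hoechst 33342 after 3.7% formaldehyde fixation, imaged at 20x, and counted; fits bidirectional versus DMSO.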

Assay [10] is described as follows: APR_HepG2_P-H2AX_72hr: Apredica 72-hour HepG2 Assay for H2AX Phosphorylation (AID 2282916).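 Also: phospho-histone H2A.x immunostain intensity per cell marking DNA damage.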 The settings on record: imaging, actives raise or lower the signal. The gist of the method: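 Phospho-H2A.x imaging endpoint in HepG2 after 72 hr compound exposure (0.39–200 uM, duplicate wells). Activity derived by bidirectional curve fitting with DMSO as baseline.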
Assay [11] can be described thus: APR_HepG2_MitoMembPot_72hr: Apredica 72-hour HepG2 Assay for Mitochondrial Membrane Potential (AID 2282917). The settings on record: imaging, actives raise or lower the signal. The gist of the method: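 HepG2 cells exposed 72 h to compounds at 0.39–200 uM (0.5% v/v DMSO, duplicates); MitoTracker Red CMXRos 250 nM loaded 30 min before 3.7% formaldehyde fixation, imaged by HCS fluorescence. Bidirectional fit versus DMSO.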

Assay [12] is described as follows: APR_HepG2_MitoticArrest_72hr: Apredica 72-hour HepG2 Assay for Mitotic Arrest (AID 2282918). The settings on record: high-content imaging, actives raise or lower the signal. The gist of the method:
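HepG2 cells were exposed for 72 hr to compound at 0.39–200 uM (10 concentrations, duplicate) in 0.5% v/v DMSO, fixed in 3.7% formaldehyde, immunostained for phospho-histone H3 with Hoechst 33342 and imaged by high-content fluorescence; bidirectional fits versus DMSO.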

Assay [13] is described as follows: APR_HepG2_MicrotubuleCSK_72hr: Apredica 72-hour HepG2 Assay for Microtubule CSK Stabilty (AID 2282919). To be noted: HepG2 microtubule cytoskeleton, high-content imaging, actives raise or lower the signal. The procedure, abridged:
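Ten-point dosing (0.39–200 uM, 0.5% DMSO) of HepG2 for 72 hr, with taxol as the cytoskeletal positive control. The cells were formaldehyde-fixed and then stained with alpha-tubulin/Cy5 and Hoechst. Imaging at 20x used a −2 um Z offset for tubulin.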

Assay [14] is described as follows: APR_HepG2_P-H2AX_24hr: Apredica 24-hour HepG2 Assay for H2AX Phosphorylation (AID 2282920). To be noted: high-content imaging, actives raise or lower the signal. The procedure, abridged: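 HepG2 human liver cells were exposed for 24 hr to compounds at 0.39–200 uM in duplicate, with 0.5% v/v DMSO final. Fixed cells were immunostained for phospho-histone H2A.x plus Hoechst 33342, imaged by HCS fluorescence, and fitted bidirectionally against DMSO.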

Assay [15] is described as follows: APR_HepG2_StressKinase_72hr: Apredica 72-hour HepG2 Assay for Stress Kinase (AID 2282921). To be noted: HepG2 stress kinase (phospho-c-Jun) imaging, actives raise or lower the signal. The procedure, abridged: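 Stress kinase signal reflects nuclear phospho-c-Jun staining in fixed, permeabilized cells exposed 72 h to compound at 0.39–200 uM; DMSO-normalized, fitted for increases or decreases.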

The nature of assay [16]: APR_HepG2_StressKinase_24hr: Apredica 24-hour HepG2 Assay for Stress Kinase (AID 2282922). To be noted: HepG2 stress kinase (phospho-c-Jun) imaging, actives raise or lower the signal. The procedure, abridged:
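After 24 hr compound treatment (up to 200 uM, final DMSO 0.5% v/v), HepG2 cells are fixed and multiplex-labeled; phospho-c-Jun intensity is captured by high-content fluorescence imaging and analyzed relative to DMSO.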

Assay [17] is described as follows: APR_HepG2_p53Act_72hr: Apredica 72-hour HepG2 Assay for p53 Activation (AID 2282923).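 Also: average cellular p53 protein immunofluorescence intensity in HepG2 cells.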 To be noted: high-content imaging, actives raise or lower the signal. The gist of the method: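 Fixed-cell p53 staining (sheep primary, Cy5 secondary) measured by fluorescence imaging following 72 hr treatment at 0.39–200 uM in 0.5% DMSO; DMSO served as negative control and baseline.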

Assay [18] is described as follows: APR_HepG2_MitoMass_72hr: Apredica 72-hour HepG2 Assay for Mitochondrial Mass (AID 2282924).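 Also: MitoTracker Red CMXRos stain intensity per cell imaged as mitochondrial mass.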 The settings on record: high-content imaging, actives raise or lower the signal. The gist of the method:
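Steps: treat HepG2 72 hr (0.39–200 uM, duplicate wells); load MitoTracker Red CMXRos, 250 nM, 30 min; fix with 3.7% formaldehyde, permeabilise with 0.5% Triton X-100; capture images, nuclei via Hoechst 33342; fit bidirectionally against DMSO.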

A short description of assay [19]: APR_HepG2_NuclearSize_72hr: Apredica 72-hour HepG2 Assay for Nuclear Size (AID 2282925). The settings on record: high-content imaging, actives raise or lower the signal. The gist of the method: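 Compounds (0.39–200 uM, final DMSO 0.5%) were applied to HepG2 for 72 hr. Cells were then formaldehyde-fixed, permeabilized and labelled with Hoechst 33342. Nuclear diameter was quantified from six images per well.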

Assay [20] is described as follows: ACEA_ER_80hr: ACEA Biosciences xCELLigence Real-Time Cell Analysis on Estrogen Receptor Agonism for Proliferation (AID 2282667; active = hit-call score of the fitted dose curve at least 0.9, where 1 is the maximum). The settings on record: T47D proliferation, impedance (xCELLigence), 80 h. The procedure, abridged: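 T47D human breast cells were seeded on electrode plates, monitored overnight, then exposed continuously to compounds in eight-point 1:4 dilutions from 100 uM (max 0.5% DMSO). Impedance-based growth was read at 80 h, fitted upward relative to DMSO.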

For the molecule `COc1cc(-c2ccc(N)c(OC)c2)ccc1N`, the AC50 in assay [1] was 58.7 µM (active); in assay [3], 26.9 µM (active); in assay [5], 28.8 µM (active); in [6] it was 12.7 µM (active); in assay [8] it was 13.8 µM (active); in assay [9], 56.5 µM (active). The AC50 in [10] is 24.8 µM (active); in assay [11] it was 14.3 µM (active); in assay [12] it was 24.8 µM (active); in [13], 42.1 µM (active); in [14], 50.8 µM (active); in [17] it was 35.2 µM (active). For the same molecule, the molecule was classed as inactive in assay [1], in [2], in assay [3], in assay [4], in [5] and in assay [6]. Moreover, the call in assay [7], in [8], in assay [9], in assay [10], in assay [11] and in [12] was inactive. The call in assay [13], in assay [14], in assay [15], in assay [16], in assay [17] and in [18] was inactive. Also, the molecule was called inactive in assay [19].

For `NC(=O)CF`, in assay [20], the molecule was classed as inactive.

On to `CCC(C)(C)c1ccc(O)c(C(C)(C)CC)c1`, for which the half-maximal activity concentration (AC50) in assay [1] was 28.1 µM (active); in assay [2], 39.1 µM (active); in [3], 40.5 µM (active); in assay [5], 32.3 µM (active); in assay [6] it was 29.7 µM (active); in [7], 32.1 µM (active). Besides, the AC50 is 13.9 µM (active) in assay [8]; 37.4 µM (active) in assay [9]; 59.4 µM (active) in assay [12]; 39.3 µM (active) in assay [14]; 29.7 µM (active) in assay [17]; 82.5 µM (active) in assay [18]. Also, the molecule was called inactive in [4], in [10], in [11], in assay [13], in assay [15] and in assay [16]. The call in [19] was inactive.

For orientation: AC50 means the midpoint of the concentration-response curve, whichever way the signal moves.
